ChEMBL document CHEMBL4513141, “CO-ADD screening of NIH (USA) - Clinical Collection” (2021)
Results with a measured potency or affinity are listed apart.

Experiments:
[1] = tested on: Klebsiella pneumoniae; settings: Concentration 20 uM; ASSAY_TEST Inhibition of Bacterial Growth; detection method Absorption (OD600); MEDIA CAMHB; plate type 384well; NBS; CORNING #3640; time 18 hr
[2] = tested on: Candida albicans; settings: 20 µM
[3] = tested on: Cryptococcus neoformans; settings: Concentration 20 uM; ASSAY_TEST Inhibition of Fungal Growth; detection method Resazurin; Absorption (OD600-OD570); plate type 384well; NBS; CORNING #3640

CC[C@]1(O)C[C@@H]2CN(CCc3c([nH]c4ccccc34)[C@@](C(=O)OC)(c3cc4c(cc3OC)N(C=O)[C@H]3[C@@](O)(C(=O)OC)[C@H](OC(C)=O)[C@]5(CC)C=CCN6CC[C@]43[C@@H]65)C2)C1.O=S(=O)(O)O
Inhibition [1]: 3.74% | Inhibition [2]: 2.01% | Inhibition [3]: -7.42%

COc1cc(N)c(Cl)cc1C(=O)N[C@@H]1CCN(CCCOc2ccc(F)cc2)C[C@@H]1OC.O [(R,S)-CISAPRIDE MONOHYDRATE]
Inhibition [1]: 7.83% | Inhibition [2]: 1.98% | Inhibition [3]: 3.24%

OCc1cc(C(O)CNCCCCCCOCCCCc2ccccc2)ccc1O (configuration not stated) [SALMETEROL]
Inhibition [1]: 16.35% | Inhibition [2]: 5.42% | Inhibition [3]: -8.37%

C=C1/C(=C\C=C2/CCC[C@]3(C)[C@@H]([C@H](C)CCCC(C)(C)O)CC[C@@H]23)C[C@@H](O)C[C@@H]1O [CALCITRIOL]
Inhibition [1]: 21.35% | Inhibition [2]: 2.06% | Inhibition [3]: -8.66%

CS(=O)(=O)c1ccc(C2=C(c3ccccc3)C(=O)OC2)cc1 [ROFECOXIB]
Inhibition [1]: 8.3% | Inhibition [2]: 2.84% | Inhibition [3]: -2.65%

COc1ccccc1OCCNCC(O)COc1cccc2[nH]c3ccccc3c12 (configuration not stated) [CARVEDILOL]
Inhibition [1]: 14.17% | Inhibition [2]: 1.69% | Inhibition [3]: 1.85%

CC(C(=O)[O-])c1ccc(CC2CCCC2=O)cc1.[Na+] (configuration not stated) [LOXOPROFEN SODIUM]
Inhibition [1]: 6.48% | Inhibition [2]: 2.26% | Inhibition [3]: -10.19%

COc1ccc(-c2cc(=O)c3c(OC)c(OC)c(OC)c(OC)c3o2)cc1OC [NOBILETIN]
Inhibition [1]: 4.76% | Inhibition [2]: 7.12% | Inhibition [3]: -2.3%

CCOC(=O)[C@H](CCc1ccccc1)N[C@@H](C)C(=O)N1[C@H](C(=O)O)C[C@@H]2CCC[C@@H]21
Inhibition [1]: 20.74% | Inhibition [2]: 1.9% | Inhibition [3]: -1.7%

Cl.NC[C@H]1CC[C@H](C(=O)Oc2ccc(CCC(=O)O)cc2)CC1 [CETRAXATE HYDROCHLORIDE]
Inhibition [1]: 11.26% | Inhibition [2]: 4.33% | Inhibition [3]: -5.7%

Cl.NC12CC3CC(CC(C3)C1)C2 [AMANTADINE HYDROCHLORIDE]
Inhibition [1]: 13.94% | Inhibition [2]: 3.06% | Inhibition [3]: -3.67%

CCN(CC)CCOC(=O)c1ccc(N)cc1.Cl [PROCAINE HYDROCHLORIDE]
Inhibition [1]: 12% | Inhibition [2]: 3.62% | Inhibition [3]: -2.16%

Cl.Clc1cccc(Cl)c1NC1=NCCN1 [CLONIDINE HYDROCHLORIDE]
Inhibition [1]: 4.94% | Inhibition [2]: 3.3% | Inhibition [3]: -10.31%

CNCCC=C1c2ccccc2CCc2ccccc21.Cl [NORTRIPTYLINE HYDROCHLORIDE]
Inhibition [1]: 11.74% | Inhibition [2]: 1.73% | Inhibition [3]: -10.6%

CC(N)C12CC3CC(CC(C3)C1)C2.Cl (configuration not stated) [RIMANTADINE HYDROCHLORIDE]
Inhibition [1]: 8.19% | Inhibition [2]: 2.89% | Inhibition [3]: -3.72%

NS(=O)(=O)c1cc2c(cc1C(F)(F)F)NC(Cc1ccccc1)NS2(=O)=O (configuration not stated) [BENDROFLUMETHIAZIDE]
Inhibition [1]: 6.67% | Inhibition [2]: 3.76% | Inhibition [3]: -1.07%

CS(=O)(=O)O.Oc1ccc(C2CNCCc3c2cc(O)c(O)c3Cl)cc1 (configuration not stated) [FENOLDOPAM MESYLATE]
Inhibition [1]: 10.68% | Inhibition [2]: 1.85% | Inhibition [3]: -12.04%

CC(C)(C(=O)c1cccnc1)c1cccnc1 [METYRAPONE]
Inhibition [1]: 19.17% | Inhibition [2]: 2.49% | Inhibition [3]: -9.27%

O=C1CN(/N=C/c2ccc(-c3ccc([N+](=O)[O-])cc3)o2)C(=O)[N-]1.[Na+] [DANTROLENE SODIUM]
Inhibition [1]: 2.98% | Inhibition [2]: 0.63% | Inhibition [3]: 5.43%

CC(C)(C#N)c1cc(Cn2cncn2)cc(C(C)(C)C#N)c1 [ANASTROZOLE]
Inhibition [1]: -11.78% | Inhibition [2]: 1.23% | Inhibition [3]: -3.6%

O=c1c(-c2ccccc2)c1-c1ccccc1 [DIPHENCYPRONE]
Inhibition [1]: -5.06% | Inhibition [2]: 5.88% | Inhibition [3]: 10.54%

OCCN(CCO)c1nc(N2CCCCC2)c2nc(N(CCO)CCO)nc(N3CCCCC3)c2n1 [DIPYRIDAMOLE]
Inhibition [1]: 2.81% | Inhibition [2]: 2.59% | Inhibition [3]: 5.59%

COc1cc(/C=C/c2ccc(O)cc2)cc(OC)c1 [PTEROSTILBENE]
Inhibition [1]: 7.46% | Inhibition [2]: 3.65% | Inhibition [3]: -0.34%

CCc1cccc2c3c([nH]c12)C(CC)(CC(=O)O)OCC3 (configuration not stated) [ETODOLAC]
Inhibition [1]: 6.96% | Inhibition [2]: 1.19% | Inhibition [3]: -2.08%

CC(=O)O.NCc1ccc(S(N)(=O)=O)cc1 [MAFENIDE ACETATE]
Inhibition [1]: 13.84% | Inhibition [2]: 0.67% | Inhibition [3]: -7.57%

CC(Cc1ccc(O)c(O)c1)(NN)C(=O)O.O (configuration not stated)
Inhibition [1]: 11.66% | Inhibition [2]: 2.35% | Inhibition [3]: -6.03%

Cl.O=C1[C@H]2CCCC[C@H]2C(=O)N1CCCCN1CCN(c2nsc3ccccc23)CC1
Inhibition [1]: 9.66% | Inhibition [2]: 2.33% | Inhibition [3]: -7.18%

CC(c1cc2ccccc2s1)N(O)C(N)=O (configuration not stated) [ZILEUTON]
Inhibition [1]: 4.07% | Inhibition [2]: 5.22% | Inhibition [3]: 2.66%

O=C(O[C@H]1[C@H](Oc2ccccc2COC(=O)C2(O)C=CCCC2=O)O[C@H](CO)[C@@H](O)[C@@H]1O)c1ccccc1 (some centres not stated) [TREMULACIN]
Inhibition [1]: 9.15% | Inhibition [2]: 3.13% | Inhibition [3]: -9.11%
